Experimental findings from PubChem BioAssay (NCI) are described below.

This is part of a sample that, as a whole, favours compounds with a hit. Of some 83,000 tested, about 20% had one in any assay.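 Testing used 96-well plates and a 48-hour single-concentration exposure. Example: -40 means 40% of the starting cells died.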 Unmarked numbers belong to inactive results. Activity calls are given as the source filed them. Rule for the calls: active = growth percent below 10; inactive = the rest.

Holding throughout (assay): NCI-60 one-dose screen, 48 h (100 = growth as untreated, 0 = no growth, -100 = all killed)
For one assay, the system named is NCI-H23 lung. Particulars: 10 µM unless noted.
A further assay has as its system NCI-H226 lung. The settings on record: 10 µM unless noted.
A further assay relates to NCI-H322M lung. The settings on record: 10 µM unless noted.
A further assay relates to HOP-62 NSCLC. The settings on record: 10 µM unless noted.
For another assay, the system named is NCI-H460 lung. The settings on record: 10 µM unless noted.
For another assay, the system named is HOP-92 NSCLC. The settings on record: 10 µM.
The next assay has as its system NCI-H522 lung. The settings on record: 10 µM unless noted.
The test system of the next assay is A549/ATCC NSCLC. The settings on record: 10 µM unless noted.
The next assay has as its system 786-0 renal. Particulars: 10 µM unless noted.
For another assay, the system named is COLO 205 colon. Particulars: 10 µM unless noted.
Another assay has as its system DU-145 prostate. Particulars: 10 µM unless noted.
The test system of a further assay is K-562 leukemia. Particulars: 10 µM unless noted.
Another assay has as its system MALME-3M melanoma. The settings on record: 10 µM unless noted.
Another assay deals with MDA-MB-231 breast. The settings on record: 10 µM unless noted.
The next assay deals with RXF 393 renal. Particulars: 10 µM unless noted.
In the next assay the test system is SF-268 CNS. Particulars: 10 µM unless noted.
The subject of the next assay is SF-295 CNS. The settings on record: 10 µM unless noted.
For the next assay, the system named is SF-539 CNS. The settings on record: 10 µM unless noted.
The next assay deals with UACC-257 melanoma. Particulars: 10 µM unless noted.

As for `Cc1cc(C)n(C(=O)c2sc(=S)n(-c3ccccc3)c2N=Nc2c(N)n[nH]c2N)n1`, the growth in the assay with NCI-H23 lung was 104%; in the assay with NCI-H226 lung, 102%; in the assay on NCI-H322M lung, 101%; in the assay with HOP-62 NSCLC, 103%; in the assay on NCI-H460 lung, 108%; in the assay with HOP-92 NSCLC, 114%. Also, the growth in the assay with NCI-H522 lung is 93.2%; in the assay on A549/ATCC NSCLC, 102%; in the assay on 786-0 renal it was 111%; in the assay on COLO 205 colon, 109%; with DU-145 prostate it was 110%; with K-562 leukemia it was 105%. Further, the growth is 73.9% in the assay on MALME-3M melanoma; 89.2% in the assay with MDA-MB-231 breast; 116% in the assay on RXF 393 renal; 104% in the assay with SF-268 CNS; 104% with SF-295 CNS; 99.1% with SF-539 CNS. In addition, the growth in the assay on UACC-257 melanoma was 106%.
With `O=S(=O)(NCCCNc1nccc(-c2[nH]c(-c3ccccc3)nc2-c2ccc(Cl)c(O)c2)n1)c1cccc2ccccc12`, the growth with NCI-H23 lung was 30.6%; in the assay with NCI-H226 lung it was 32.9%; in the assay on NCI-H322M lung it was 50.9%; with HOP-62 NSCLC, 30.9%; in the assay on NCI-H460 lung, 15.5%; in the assay on HOP-92 NSCLC, 51.4%. The growth is 25.2% in the assay with NCI-H522 lung; 26.5% with A549/ATCC NSCLC; 47.9% in the assay with 786-0 renal; 93.8% in the assay with COLO 205 colon; 27.6% in the assay with DU-145 prostate; 17% in the assay with K-562 leukemia. In addition, the growth with MALME-3M melanoma was 6.39% (active); in the assay with MDA-MB-231 breast, 45.9%; in the assay on RXF 393 renal, -9.57% (active); with SF-268 CNS it was 46.8%; in the assay on SF-295 CNS it was 12.9%; in the assay on SF-539 CNS, 44.8%. Further, the growth in the assay with UACC-257 melanoma was 27%.
Consider `COc1cc(-c2nc(-c3ccccc3)[nH]c2-c2ccnc(NCCCNS(=O)(=O)c3cccc(F)c3)n2)ccc1Cl`, for which the growth with NCI-H23 lung is 53.4%; in the assay with NCI-H226 lung, 42.1%; in the assay on NCI-H322M lung, 87.1%; in the assay on HOP-62 NSCLC, 54%; in the assay on NCI-H460 lung it was 28.7%; in the assay on HOP-92 NSCLC, 65.1%. In addition, the growth is 32.6% with NCI-H522 lung; 38% in the assay on A549/ATCC NSCLC; 54.9% with 786-0 renal; 9.39% (active) with COLO 205 colon; 54.3% with DU-145 prostate; 23.4% with K-562 leukemia. Also, the growth in the assay with MALME-3M melanoma is 64.3%; with MDA-MB-231 breast, 64.8%; in the assay on RXF 393 renal, 36.1%; with SF-268 CNS, 59.4%; with SF-295 CNS, 25%; with SF-539 CNS it was 69.5%. The growth with UACC-257 melanoma was 58.7%.
Consider `CCCCCc1ccc(S(=O)(=O)Nc2cc(-c3csc(NC(=O)CN4CCN(C)CC4)n3)ccc2N2CCN(C)CC2)cc1`, for which the growth was 45.1% with NCI-H23 lung; 71.8% in the assay on NCI-H226 lung; 6.19% (active) in the assay on NCI-H322M lung; 42.5% in the assay on HOP-62 NSCLC; -56% (active) in the assay on NCI-H460 lung; 49.9% in the assay with HOP-92 NSCLC. For the same compound, the growth in the assay with NCI-H522 lung is -39.5% (active); in the assay with A549/ATCC NSCLC it was 15.7%; in the assay with 786-0 renal it was -50.9% (active); with COLO 205 colon it was -51.2% (active); in the assay with DU-145 prostate, 15.9%; in the assay with K-562 leukemia, 1.1% (active). The growth is -91.4% (active) in the assay with MALME-3M melanoma; -52.7% (active) in the assay on MDA-MB-231 breast; -33.5% (active) with SF-268 CNS; -63.9% (active) in the assay on SF-295 CNS; -86.2% (active) in the assay on SF-539 CNS; -58.4% (active) with UACC-257 melanoma.
Turning to `O=C(NCc1ncc[nH]1)c1ccc(-c2nc3ccc4[nH]ncc4c3c3c2CCCC3)cc1`, the growth in the assay with NCI-H23 lung was 14.4%; in the assay with NCI-H226 lung, 36%; in the assay with NCI-H322M lung, 21.4%; in the assay with HOP-62 NSCLC, 17.8%; in the assay on NCI-H460 lung, 8.85% (active); in the assay on HOP-92 NSCLC it was -7.23% (active). In addition, the growth was -65% (active) in the assay on NCI-H522 lung; 48.2% in the assay on A549/ATCC NSCLC; 25.4% with 786-0 renal; -10.4% (active) in the assay on COLO 205 colon; 21.6% in the assay with DU-145 prostate; 14.7% in the assay on K-562 leukemia. In addition, the growth in the assay with MALME-3M melanoma is -14.7% (active); in the assay on MDA-MB-231 breast, 10% (active); in the assay on SF-268 CNS, 3.81% (active); in the assay with SF-295 CNS it was 31.5%; in the assay with SF-539 CNS, -2.48% (active); in the assay with UACC-257 melanoma, 27%.
Take `CCC(CC)N1C(=O)/C(=c2\sc3n(c2=O)NC2C(N=3)N(CC)C(=O)N2CC)c2ccccc21` (stereo not drawn): the growth in the assay on NCI-H23 lung is 44.1%; in the assay with NCI-H226 lung, 79.1%; in the assay on NCI-H322M lung, 80.6%; in the assay with HOP-62 NSCLC, 73.2%; in the assay on NCI-H460 lung, 27.5%; in the assay with HOP-92 NSCLC it was 120%. The growth in the assay with NCI-H522 lung is 62.7%; with A549/ATCC NSCLC, 57.6%; with 786-0 renal it was 72.7%; in the assay with COLO 205 colon, 37.8%; in the assay on DU-145 prostate, 52%; in the assay with K-562 leukemia, 26%. Moreover, the growth in the assay on MALME-3M melanoma was 65.2%; in the assay with MDA-MB-231 breast it was 53.2%; with SF-268 CNS, 63.4%; with SF-295 CNS, 20.3%; with SF-539 CNS, 25.2%; in the assay on UACC-257 melanoma, 86.1%.
For the compound `CCCCCc1ccc(S(=O)(=O)Nc2cc(-c3csc(NC(=O)CN4CCN(CCO)CC4)n3)ccc2OC)cc1`, the growth is 71.3% with NCI-H23 lung; 82.9% with NCI-H226 lung; 52.3% in the assay with NCI-H322M lung; 78.7% in the assay with HOP-62 NSCLC; -14% (active) in the assay on NCI-H460 lung; 46.8% in the assay with HOP-92 NSCLC. In addition, the growth in the assay on NCI-H522 lung was 45.7%; in the assay with A549/ATCC NSCLC, 43.4%; with 786-0 renal, -51.5% (active); in the assay with COLO 205 colon it was -21.4% (active); in the assay with DU-145 prostate it was 49.1%; in the assay on K-562 leukemia, 2.84% (active). In addition, the growth in the assay on MALME-3M melanoma is -80.9% (active); in the assay on MDA-MB-231 breast it was 12.6%; in the assay with SF-268 CNS, 59.8%; in the assay on SF-295 CNS it was -23.1% (active); in the assay with SF-539 CNS, -69.2% (active); in the assay with UACC-257 melanoma, -31.4% (active).
For `Cc1ccc(-n2cc(/C=N/NC(=O)c3ccncc3)c(-c3ccc(S(C)(=O)=O)cc3)n2)cc1`, the growth in the assay with NCI-H23 lung was 83%; in the assay on NCI-H226 lung it was 101%; in the assay with NCI-H322M lung, 93.5%; with HOP-62 NSCLC, 88.7%; in the assay on NCI-H460 lung, 101%; with HOP-92 NSCLC, 97.5%. Further, the growth is 68.8% with NCI-H522 lung; 103% in the assay on A549/ATCC NSCLC; 90% with 786-0 renal; 104% with COLO 205 colon; 97.3% with DU-145 prostate; 32.3% with K-562 leukemia. For the same compound, the growth in the assay with MALME-3M melanoma was 68.7%; in the assay on MDA-MB-231 breast it was 79.5%; in the assay on RXF 393 renal, 103%; in the assay on SF-268 CNS, 100%; with SF-295 CNS, 102%; in the assay on SF-539 CNS, 91.8%. Besides, the growth in the assay with UACC-257 melanoma is 96.5%.
